Compound activity: PubChem BioAssay, National Center for Advancing Translational Sciences (NCATS)
FLuc counter – inhibits or activates purified firefly luciferase, miR-21 counter-screen. P08659. purified FLuc, Km substrates, luminescence inhibition. Potency, µM (titrated, usually from 57.5 µM), for the others: at the top dose activity change, negative = inhibition, most hits filed as inhibitors. actives 6.9% (n = 360,000);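 further: plate controls were vehicle for no effect and reference inhibitor for full effect; nearly all actives have a fitted effect of over 55% in size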
Target sequence (P08659 whole entry, looked up): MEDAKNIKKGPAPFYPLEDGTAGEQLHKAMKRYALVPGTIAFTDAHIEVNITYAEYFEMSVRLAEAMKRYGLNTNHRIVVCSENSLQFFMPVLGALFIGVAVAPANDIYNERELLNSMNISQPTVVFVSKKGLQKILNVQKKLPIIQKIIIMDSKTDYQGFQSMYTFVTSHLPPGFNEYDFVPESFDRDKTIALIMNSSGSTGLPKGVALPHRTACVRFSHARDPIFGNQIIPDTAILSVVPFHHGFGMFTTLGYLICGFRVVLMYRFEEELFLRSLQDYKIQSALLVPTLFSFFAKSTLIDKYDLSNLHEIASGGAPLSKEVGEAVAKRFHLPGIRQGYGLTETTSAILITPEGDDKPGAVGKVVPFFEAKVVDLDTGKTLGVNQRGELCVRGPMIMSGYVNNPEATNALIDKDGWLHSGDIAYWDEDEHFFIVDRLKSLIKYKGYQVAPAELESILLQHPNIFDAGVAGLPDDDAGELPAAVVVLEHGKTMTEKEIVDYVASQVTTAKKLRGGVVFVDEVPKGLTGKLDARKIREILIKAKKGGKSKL
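Purified P. pyralis luciferase (10nM final) with 10uM D-luciferin and 10uM ATP (Km levels) in 50mM Tris acetate pH 7.5, 10mM Mg acetate, 0.01% Tween-20, 0.05% BSA; qHTS 6-point titration, ~60 µM downward; luminescence read.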
ELG1 genotox – inducers of genotoxicity in HEK293T ELG1-luciferase cells. HEK293T ELG1-luciferase reporter, luminescence, 16 h. Potency, µM (highest dose often 46 µM), for the others: at the highest dose activity change, positive = activation, usual class: activators. actives 1.3% (n = 330,000). AID 504466; further: % of control where 0% means no effect; nearly all actives have a fitted effect of over 60% in size
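Genotoxicity was scored as increased ELG1-luciferase reporter signal, measured by ONE-Glo luminescence (30 min, room temperature). Compound or vehicle exposure of the HEK293T reporter cells lasted 16 hr at 37°C.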
Rab9 promoter act – activates the Rab9 promoter; Huh7 Rab9 promoter-luciferase reporter, luminescence, 24 h; Potency, µM (doses to about 9.22 µM), without a hit: at the top dose activation, negative = inhibition, hits mostly activators; actives 2.8% (n = 320,000); AID 485297; further: % of control where 0% means no effect; nearly all actives have a fitted effect of over 60% in size
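Steps: seed 1500 Huh7 Rab9-luc cells per well, rest 2 h at 37 °C; add compound in DMSO; incubate 24 h; add luciferase reagent, 10 min ambient; read luminescence.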
SMN2 splice up – SMN2 splice variant enhancement; HEK293 SMN2-luciferase splicing reporter, luminescence, 30-36 h; Potency, µM (titrated, usually from 46.1 µM), for the others: top-dose activity change, positive = activation, hits mostly activators; AID 1458; actives 2.8% (n = 210,000); further: % of control where 0% means no effect; nearly all actives have a fitted effect of over 55% in size
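HEK293 cells carry an SMN2 […]–luciferase reporter in which exon 7 inclusion puts luciferase in frame. Cells were plated 10-12 h before compound addition, then incubated 30-36 h at 37C. ONE-Glo luminescence was read; sodium butyrate at 4.5 mM final served as control.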
KinaseGlo FLuc – blocks Kinase-Glo luciferase, a counter-screen artifact; AID 1379; Potency, µM (highest dose often 38.3 µM), for the others: top-dose activity change, negative = inhibition, usual class: inhibitors; actives 0.28% (n = 200,000); Q27757; Kinase-Glo luciferase, ATP luminescence, 8 min; further: on the % scale 0 is the no-effect control and ±100 the full control effect; nearly all actives have a fitted effect of over 60% in size
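Compounds were added to a substrate mix at pH 7.2 (50 mM imidazole, 10 uM ATP, within the enzyme's linear range), followed by Kinase-Glo detection reagent; luminescence was measured after 8 minutes at ambient temperature.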
NPC1 promoter act – activators of NPC1 promoter | Huh7 NPC1 promoter luciferase reporter, 24 h | Potency, µM (doses to about 9.22 µM), for the others: at the highest dose activation, usual class: activators | actives 2.4% (n = 320,000) | AID 485313; further: % of control where 0% means no effect; nearly all actives have a fitted effect of over 60% in size
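Readout is luciferase luminescence, reflecting NPC1 promoter activation in stably transfected Huh7 cells after 24 h compound exposure at 37 °C in reduced-serum medium with 10% FBS.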
The depositor's hits bear a star; [ ] = dose if it differs, or a comment. Most compounds without a hit are left out; they make up all but 7.3% or so of the library. The call rests on the fitted dose curve; in most records, active means well fitted curve in the direction sought with a large enough effect; inconclusive means small, poorly fitted or top-dose-only effect, or another doubt; inactive means no such curve, though single readings can be large; an effect the other way counts as inactive or inconclusive. Potency means the concentration at half of the fitted maximal effect.

What do the screens show for `COC(=O)c1cccc(NC(=S)NCc2ccco2)c1`?
FLuc counter: inconclusive; ELG1 genotox: 3.1%; Rab9 promoter act: 0.2%; SMN2 splice up: -5.6%; KinaseGlo FLuc: 0.4%; NPC1 promoter act: 3.6%

What do the screens show for `Cc1ccsc1/C=N\NC(=O)Cn1nnc2ccccc21`?
FLuc counter: -19.7%; ELG1 genotox: -2.4%; Rab9 promoter act: -15.8%; SMN2 splice up: 2.7%; KinaseGlo FLuc: -1.1%; NPC1 promoter act: -11.9%

Results for CC1(C)OC(C)(C)/C(=C/Nc2ccc(O)cc2)C1=O ?
FLuc counter: -10.8%; ELG1 genotox: -0.5%; Rab9 promoter act: -2.0%; SMN2 splice up: -6.3%; KinaseGlo FLuc: -3.9%; NPC1 promoter act: 4.7%

Results for COc1cc(C(c2c(C)[nH][nH]c2=O)c2c(C)[nH][nH]c2=O)ccc1OC(=O)c1cccc([N+](=O)[O-])c1 ?
FLuc counter: 1.2%; ELG1 genotox: 0.1%; Rab9 promoter act: -7.6%; SMN2 splice up: -8.4%; KinaseGlo FLuc: 3.1%; NPC1 promoter act: -3.6%

How did O=C(/C=C/c1ccc(N2CCCCC2)c([N+](=O)[O-])c1)c1ccc(O)cc1 do in these assays?
FLuc counter: 4.78µM*; ELG1 genotox: 20.6µM*; Rab9 promoter act: inconclusive; SMN2 splice up: -8.4%; KinaseGlo FLuc: -1.6%; NPC1 promoter act: inconclusive

Results for O=C1O[C@@H]([C@H](O)[C@H](O)[C@H](O)CO)[C@@H](O)[C@@H]1O ?
SMN2 splice up: -8.0%[9.22 µM]; KinaseGlo FLuc: -5.6%[7.66 µM]

Results for Cc1ccccc1NC(=O)/C(C#N)=C/c1ccc(Cl)cc1Cl ?
FLuc counter: -13.5%; SMN2 splice up: 2.3%

What do the screens show for `Cc1ccccc1OCC(=O)Nc1cccc(S(=O)(=O)NC2=NCCC2)c1`?
FLuc counter: 2.13µM*; ELG1 genotox: 8.6%; Rab9 promoter act: 15.7%; NPC1 promoter act: 12.6%

What do the screens show for `COc1ccc(OC)c(NC(=O)c2ccc(-c3csc(C)n3)cc2)c1`?
FLuc counter: 5.36µM*; ELG1 genotox: 7.1%; Rab9 promoter act: 25.4%; NPC1 promoter act: 24.6%

Results for CCOC(=O)N1CCN(C(=O)C2CCCN(c3nc4ccc(OCC)cc4s3)C2)CC1 (configuration not stated) ?
FLuc counter: 12µM*; ELG1 genotox: -0.8%; Rab9 promoter act: 4.9%; SMN2 splice up: 21.4%; KinaseGlo FLuc: 1.1%; NPC1 promoter act: 10.8%

Results for Cc1ccc(OCC(=O)N/N=C\c2cn(Cc3ccccc3)c3ccccc23)cc1C ?
FLuc counter: 0.2%; ELG1 genotox: -3.5%; Rab9 promoter act: 6.8%; SMN2 splice up: -27.5%; KinaseGlo FLuc: -0.2%; NPC1 promoter act: -0.7%

Results for O=C(CSC(=S)N1CCCCC1)N1N=CCC1c1ccccc1 (configuration not stated) ?
FLuc counter: 21.3µM*; ELG1 genotox: inconclusive; Rab9 promoter act: 22.4%; SMN2 splice up: -3.6%; KinaseGlo FLuc: -4.1%; NPC1 promoter act: 25.6%

What do the screens show for `COc1ccc(-n2ncc3c2ncn2nc(-c4ccc(Cl)cc4Cl)nc32)cc1`?
FLuc counter: -0.3%; SMN2 splice up: -2.5%

What do the screens show for `COc1ccc2oc(-c3ccc(C)c(NC(=O)c4ccc5c(c4)OCCO5)c3)nc2c1`?
FLuc counter: inconclusive; SMN2 splice up: 29.3%

What do the screens show for `COc1ccc(Nc2nc(C)c3ccccc3n2)cc1`?
FLuc counter: -4.7%[2.3 µM]; ELG1 genotox: inconclusive; Rab9 promoter act: 2.51µM*; SMN2 splice up: 35.5µM*; KinaseGlo FLuc: -2.5%; NPC1 promoter act: inconclusive

Results for O=C(O)C(=Cc1ccc(-c2ccccc2)cc1)C(=O)O ?
SMN2 splice up: -9.7%[9.22 µM]; KinaseGlo FLuc: -6.2%[7.66 µM]

How did COC(=O)c1c(-c2ccc(OC)cc2)sc2cc3c(cc12)OCO3 do in these assays?
FLuc counter: 9.53µM*; ELG1 genotox: inconclusive; Rab9 promoter act: 0.9%; NPC1 promoter act: inconclusive

How did O=C(NCCc1ccccc1)C1=COCCO1 do in these assays?
FLuc counter: 16.9µM*; ELG1 genotox: inconclusive; Rab9 promoter act: 3.16µM*; NPC1 promoter act: 2.51µM*

How did O=C(Nc1cccc(-c2ccc(N3CCCCC3)nn2)c1)c1ccc(Br)o1 do in these assays?
FLuc counter: 0.338µM*; ELG1 genotox: 2.31µM*; Rab9 promoter act: 2.82µM*; NPC1 promoter act: 1.26µM*
